Experimental findings from PubChem BioAssay are described below.

Calls of active or inactive are those of the source.

Assay [1] can be described thus: small molecules captured by biotinylated probe aFSTL3 – biochemical, small-molecule microarray, fluorescence 635/667, stem cell growth factor project, primary screen (AID 1064).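 Further: measures binding of the biotinylated anti-FSTL3 antibody to printed compounds.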 The following applies: higher = more signal.
Assay [2] can be described thus: binders from COS7 lysate, DM2A8 probe, primary screen, torsin A project, cell lysate, small-molecule microarray, fluorescence 635/667 (AID 1065). The following applies: higher = more signal, COS7 lysate expressing mutant human TOR1A.
Assay [3] in a line: small molecules captured by biotinylated probe aFGF2 – biochemical, small-molecule microarray, fluorescence 635/667, stem cell growth factor project, primary screen (AID 1067).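 Further: measures binding of biotinylated aFGF2 protein to printed compounds on slides; z-score merges feature fluorescence and signal-to-noise across triplicate slides.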 The following applies: higher = more signal.
Assay [4] in a line: small molecules captured by biotinylated probe aFGF10 – biochemical, small-molecule microarray, fluorescence 635/667, stem cell growth factor project, primary screen (AID 1071).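 Further: score merges 667 nm spot intensity and signal to noise from triplicate slides.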 To be noted: higher = more signal.
In assay [5] the target is Neurogenic locus notch homolog protein 2 (Homo sapiens) (UniProt Q04721). Put plainly: small molecules binding Notch2 protein – biochemical, small-molecule microarray, 635 nm fluorescence, stem cell growth factors, primary screen (AID 1073). The following applies: higher = more signal.
Neurogenic locus notch homolog protein 2 (Homo sapiens), sequence (Q04721 whole entry, looked up, canonical isoform): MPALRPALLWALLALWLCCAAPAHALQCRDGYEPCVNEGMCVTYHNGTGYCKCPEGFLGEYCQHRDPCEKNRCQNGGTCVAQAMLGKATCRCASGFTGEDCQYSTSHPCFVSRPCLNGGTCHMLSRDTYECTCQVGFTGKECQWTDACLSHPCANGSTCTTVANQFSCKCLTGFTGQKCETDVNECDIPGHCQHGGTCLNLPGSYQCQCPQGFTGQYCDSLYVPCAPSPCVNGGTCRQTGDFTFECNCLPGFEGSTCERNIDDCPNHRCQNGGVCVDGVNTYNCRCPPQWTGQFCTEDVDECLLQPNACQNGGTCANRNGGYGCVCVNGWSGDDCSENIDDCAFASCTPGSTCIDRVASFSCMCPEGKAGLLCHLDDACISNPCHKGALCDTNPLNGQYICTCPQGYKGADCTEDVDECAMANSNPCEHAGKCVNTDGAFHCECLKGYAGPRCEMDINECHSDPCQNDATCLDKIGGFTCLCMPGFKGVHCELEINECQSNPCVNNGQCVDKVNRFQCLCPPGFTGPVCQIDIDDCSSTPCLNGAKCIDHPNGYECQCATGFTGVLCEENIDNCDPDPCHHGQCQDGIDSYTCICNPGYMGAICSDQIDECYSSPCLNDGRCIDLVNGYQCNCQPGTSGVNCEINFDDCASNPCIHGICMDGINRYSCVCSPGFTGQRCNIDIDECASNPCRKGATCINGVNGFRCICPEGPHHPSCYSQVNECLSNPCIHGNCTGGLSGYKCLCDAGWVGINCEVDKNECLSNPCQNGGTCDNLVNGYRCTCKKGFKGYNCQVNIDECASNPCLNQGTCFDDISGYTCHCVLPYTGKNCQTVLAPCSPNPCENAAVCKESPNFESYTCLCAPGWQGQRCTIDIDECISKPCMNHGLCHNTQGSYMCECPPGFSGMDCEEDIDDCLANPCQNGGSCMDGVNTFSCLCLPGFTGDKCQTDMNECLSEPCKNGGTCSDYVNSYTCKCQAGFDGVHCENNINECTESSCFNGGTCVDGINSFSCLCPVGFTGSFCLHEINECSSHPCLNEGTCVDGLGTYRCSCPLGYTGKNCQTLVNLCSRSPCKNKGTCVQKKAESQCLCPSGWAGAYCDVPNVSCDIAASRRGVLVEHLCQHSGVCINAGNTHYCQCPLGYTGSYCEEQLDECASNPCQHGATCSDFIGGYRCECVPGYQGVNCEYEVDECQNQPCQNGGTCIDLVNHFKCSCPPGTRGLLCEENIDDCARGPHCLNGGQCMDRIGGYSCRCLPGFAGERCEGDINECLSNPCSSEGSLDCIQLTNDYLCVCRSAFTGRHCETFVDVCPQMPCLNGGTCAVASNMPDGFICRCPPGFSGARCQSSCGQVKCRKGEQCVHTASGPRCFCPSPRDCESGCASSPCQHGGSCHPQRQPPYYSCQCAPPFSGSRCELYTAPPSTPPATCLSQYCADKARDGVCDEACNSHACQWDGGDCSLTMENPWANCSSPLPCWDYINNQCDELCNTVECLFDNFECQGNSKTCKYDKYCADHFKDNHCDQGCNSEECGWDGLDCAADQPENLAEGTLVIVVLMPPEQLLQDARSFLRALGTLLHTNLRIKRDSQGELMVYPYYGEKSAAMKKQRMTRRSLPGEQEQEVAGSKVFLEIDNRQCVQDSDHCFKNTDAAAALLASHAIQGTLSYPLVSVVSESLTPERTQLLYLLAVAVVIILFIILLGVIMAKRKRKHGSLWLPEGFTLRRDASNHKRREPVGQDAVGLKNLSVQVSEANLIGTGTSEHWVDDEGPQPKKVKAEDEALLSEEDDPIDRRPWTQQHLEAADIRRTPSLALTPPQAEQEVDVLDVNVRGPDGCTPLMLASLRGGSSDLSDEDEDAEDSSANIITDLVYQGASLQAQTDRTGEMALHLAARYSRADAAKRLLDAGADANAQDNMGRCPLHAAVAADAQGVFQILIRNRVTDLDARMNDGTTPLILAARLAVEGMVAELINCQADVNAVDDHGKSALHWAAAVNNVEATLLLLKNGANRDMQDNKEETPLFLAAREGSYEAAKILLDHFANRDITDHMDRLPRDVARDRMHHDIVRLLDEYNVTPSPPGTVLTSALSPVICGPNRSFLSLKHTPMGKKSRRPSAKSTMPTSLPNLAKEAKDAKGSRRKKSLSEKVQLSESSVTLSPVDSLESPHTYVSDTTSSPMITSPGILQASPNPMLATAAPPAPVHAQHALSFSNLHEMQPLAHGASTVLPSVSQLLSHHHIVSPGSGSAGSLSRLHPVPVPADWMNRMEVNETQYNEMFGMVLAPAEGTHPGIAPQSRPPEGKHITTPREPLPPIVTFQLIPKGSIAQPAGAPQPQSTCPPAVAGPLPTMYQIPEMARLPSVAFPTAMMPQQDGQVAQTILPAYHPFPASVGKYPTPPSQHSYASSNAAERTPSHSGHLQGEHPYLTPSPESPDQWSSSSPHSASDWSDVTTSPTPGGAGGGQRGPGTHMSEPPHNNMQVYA
Assay [6] addresses Pro-neuregulin-1, membrane-bound isoform (Homo sapiens) (UniProt Q02297). The assay is described as follows: small molecules binding neuregulin-1 protein – biochemical, small-molecule microarray, fluorescence 635/667, psychiatric disease protein project, primary screen (AID 1075).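 Further: score combines 667 nm spot fluorescence with signal to noise.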 The following applies: NRG1 binding, 635 nm fluorescence, higher = more signal.
The test system of assay [7] is Neuregulin-1 EGF-like domain. Put plainly: small molecules binding NRG1 EGF domain – biochemical, small-molecule microarray, 635 nm fluorescence, primary screen (AID 1081).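 Further: binding of the protein to compounds printed on small-molecule microarray slides.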 The following applies: higher = more signal.
A short description of assay [8]: FRG1 expression reporter modulators in myotubes – cell-based, C2C12 myotubes, firefly/Renilla luciferase, luminescence, FRG1 inhibition for FSHD, primary screen (AID 1084). To be noted: FRG1 promoter luciferase, higher = more signal, called active from +8 up or from −8 down.
Assay [9] is described as follows: small molecules captured by biotinylated probe aFST – biochemical, small-molecule microarray, fluorescence 635/667, stem cell growth factor project, primary screen (AID 1086).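 Further: score merges 667 nm fluorescence with signal-to-noise of each printed compound spot.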 To be noted: higher = more signal.
Assay [10] in a line: binders of probe aHhip on microarray, primary screen, stem cell growth factor project, biochemical, small-molecule microarray, fluorescence 635/667 (AID 1087).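 Further: score merges spot fluorescence at 667nm with spot signal to noise ratio.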 To be noted: higher = more signal.

Pro-neuregulin-1, membrane-bound isoform (Homo sapiens), sequence (Q02297 whole entry, looked up, the tested form may be a part, canonical isoform): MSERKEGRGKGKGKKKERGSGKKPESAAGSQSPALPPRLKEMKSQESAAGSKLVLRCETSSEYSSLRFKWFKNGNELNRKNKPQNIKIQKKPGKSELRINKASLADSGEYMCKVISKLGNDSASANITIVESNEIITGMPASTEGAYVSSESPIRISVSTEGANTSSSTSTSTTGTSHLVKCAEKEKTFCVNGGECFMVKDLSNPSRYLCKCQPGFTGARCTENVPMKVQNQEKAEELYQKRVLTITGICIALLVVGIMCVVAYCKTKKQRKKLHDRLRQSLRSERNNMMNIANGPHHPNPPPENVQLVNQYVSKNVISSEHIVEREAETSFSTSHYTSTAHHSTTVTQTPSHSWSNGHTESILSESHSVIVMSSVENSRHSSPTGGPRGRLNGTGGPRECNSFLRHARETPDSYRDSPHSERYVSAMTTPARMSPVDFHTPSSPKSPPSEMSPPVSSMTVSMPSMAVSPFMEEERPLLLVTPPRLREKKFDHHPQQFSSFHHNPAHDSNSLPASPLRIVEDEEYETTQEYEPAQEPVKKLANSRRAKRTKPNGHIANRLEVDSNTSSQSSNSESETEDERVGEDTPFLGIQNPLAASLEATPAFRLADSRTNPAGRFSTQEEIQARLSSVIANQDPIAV

Turning to `CCOC(=O)C1=CCC(c2ccncc2)N(S(=O)(=O)c2ccc(C)cc2)C1` (stereo not given), the composite z-score in assay [1] was -0.149; in [2], -0.128; in [3], -0.0459; in assay [4] it was 1.03; in assay [5], 1.32; in assay [6], 2.03. Further, the composite z-score in assay [7] is 1.21; in assay [9], 0.981; in [10] it was -0.0735. For the same molecule, the z-score in [8] is -1.41 (inactive).

`C=C[C@H](C)[C@@H](OC(=O)Nc1ccc(SC)cc1)c1ccc(OCCO)cc1`: the composite z-score in assay [1] was 0.169; in assay [2], 0.378; in assay [3], -0.0408; in assay [4], 0.0044; in assay [5], -0.421; in [6] it was 0.99. For the same molecule, the composite z-score was 1.26 in [7], 0.0372 in assay [9] and -0.264 in [10]. In addition, in [8], the z-score was 5.34 (inactive).

`C=C(CCCC)/C(=C/C[C@@H](OC(C)=O)c1ccc(OCCO)cc1)c1cc(C(=O)OC)ccc1OC`: the composite z-score in assay [1] is 0.0062; in [2] it was 0.982; in [3], -0.076; in assay [4], -0.314; in assay [5], -0.332; in [6], 1.37. The composite z-score in assay [7] was 1.21; in assay [9], 0.0501; in [10], -0.119. Also, in assay [8], the z-score was 2.07 (inactive).

For the molecule `C=CCNC(=O)[C@H]1[C@@H]2C(=O)O[C@@H](c3ccccc3)[C@@H](c3ccccc3)N2[C@@H](c2ccc(O)cc2)[C@]12C(=O)N(C(=O)OCCOC)c1ccc(C#Cc3ccc(OC)cc3)cc12`, the composite z-score in [1] was determined as 0.165; in assay [2] it was 0.383; in [3] it was 0.0106; in [4], 0.978; in assay [5], 0.759; in [6], 0.788. The composite z-score is 0.995 in [7], 0.307 in assay [9] and -0.0672 in assay [10]. Moreover, the z-score in [8] was 0.75 (inactive).

Regarding `CCOC(=O)C1=C[C@@H](C(C)(C)C)N(S(=O)(=O)c2ccc(C)cc2)[C@H]1c1ccc(OC)cc1`, the composite z-score in assay [1] was -0.491; in assay [2], -0.103; in assay [3] it was 0.0111; in assay [4], 0.726; in assay [5] it was 1.56; in [6], 0.348. Further, the results for the composite z-score in assay [7], in assay [9] and in [10] were 1.19, 0.525 and -0.212, respectively. In addition, the z-score in [8] is -3.35 (inactive).

For `O=C1O[C@H](c2ccccc2)[C@H](c2ccccc2)N2[C@H]1[C@@H](C(=O)Nc1nc3ccccc3s1)[C@]1(C(=O)Nc3ccccc31)[C@H]2c1ccccc1OCCO`, the composite z-score in assay [1] was -0.249; in [2], -0.0611; in assay [3] it was 0.0084; in assay [4] it was 0.12; in [5], 1.15; in [6], 1.42. For the same molecule, the composite z-score is 1.02 in assay [7], -0.0275 in assay [9] and -0.0994 in assay [10]. Besides, the z-score in [8] was 1.62 (inactive).

Regarding `COc1cc2c(cc1O)C(C)N(Cc1sc3ccccc3c1Cl)CC2` (stereo not given), the composite z-score was 0.208 in assay [1]; -1.01 in assay [2]; -0.17 in assay [3]; -0.563 in assay [4]; -0.246 in assay [5]; 0.717 in assay [6]. The composite z-score in [7] is 0.343; in assay [9] it was -0.133; in assay [10], -0.0994. In addition, in assay [8], the z-score is 0.541 (inactive).

Turning to `Cc1ccc(S[C@]2(C(=O)NCC(C)C)CC(=O)N(C(C)C)[C@@H]2c2ccc(CO)cc2I)cc1`, the composite z-score in assay [1] was 1.12; in assay [2], 1.39; in [3] it was 0.0519; in [4], -0.41; in [5] it was -0.365; in [6], 1.18. Moreover, the composite z-score is -0.569 in assay [7], 0.161 in [9] and 0.0327 in assay [10]. Moreover, the z-score in assay [8] was -0.999 (inactive).

Turning to `COCCOC(=O)N1C(=O)[C@@]2(c3ccccc31)[C@H](C(=O)Nc1nc3ccccc3s1)[C@H]1C(=O)O[C@H](c3ccccc3)[C@H](c3ccccc3)N1[C@@H]2c1ccccc1OCCO`, the composite z-score in assay [1] was 0.451; in assay [2], 0.0049; in [3], -0.0036; in [4] it was 0.798; in assay [5], 1.15; in assay [6], 1.05. Also, the composite z-score amounted to 1.2 in assay [7], 0.318 in assay [9] and 0.157 in [10]. Moreover, the z-score in assay [8] is 2.13 (inactive).

Consider `CC(C)c1ccc(NN2C(C(O)C3=C[C@H]4C[C@@H](C3)C4(C)C)C=CC3C(=O)N(c4ccccc4)C(=O)C32)cc1` (stereo not given in full), for which the composite z-score came out at 0.481 in assay [1]; 0.357 in assay [2]; 0.0301 in assay [3]; 0.605 in assay [4]; 1.16 in assay [5]; 1.74 in assay [6]. Besides, the composite z-score is 0.885 in [7], 0.907 in assay [9] and -0.302 in assay [10]. Moreover, in assay [8], the z-score was -1.01 (inactive).

For `O=C1NC(=O)C2C1C=CC(C(O)C(c1ccccc1)c1ccccc1)N2Nc1ccccn1` (stereo not given), the composite z-score in assay [1] stood at 0.473; in assay [2], 0.521; in [3], 0.162; in [4], 0.951; in assay [5], 1.05; in assay [6] it was 0.604. For the same molecule, the composite z-score was 1.25 in assay [7], 0.59 in assay [9] and -0.0959 in assay [10]. Moreover, the z-score in assay [8] is 0.723 (inactive).

Take `COC(=O)[C@@]1(Cc2ccccc2)[C@H]2c3cc(C(=O)N(C)C)n(Cc4nc5ccccc5[nH]4)c3C[C@H]2CN1C(=O)c1ccccc1`: the composite z-score in [1] turned out to be 1.1; in assay [2], 1.08; in assay [3], 0.214; in assay [4] it was 0.572; in [5], 1.77; in [6], 2.12. Moreover, the composite z-score in assay [7] was 1.33; in [9], 1.37; in [10] it was -0.315. Moreover, the z-score in assay [8] was -1.3 (inactive).

Consider `C=C(COC)/C(=C/C[C@@H](OC(=O)c1ccncc1)c1ccccc1OCCO)c1cnc2ccccc2c1`, for which the composite z-score in [1] was -0.421; in assay [2], 0.749; in assay [3], -0.085; in assay [4], 0.922; in [5], 1.58; in [6], 0.495. The composite z-score in assay [7] is 1.17; in assay [9] it was 0.525; in assay [10] it was -0.159. Besides, the z-score in [8] was -0.828 (inactive).

`COc1ccc(NN2C(C(O)c3ccccc3)C=CC3C(=O)N(C4CCCCC4)C(=O)C32)cc1` (stereo not given): the composite z-score in [1] came out at 0.0373; in assay [2] it was 0.166; in assay [3], 0.0402; in assay [4] it was 0.851; in [5], 1.59; in assay [6], 1.39. Besides, the composite z-score stood at 1.3 in [7], 1.5 in assay [9] and 0.224 in assay [10]. Further, the z-score in [8] is 1.78 (inactive).

As for `O=C1OCC=C[C@H]2OC34C=CCN(Cn5nnc6ccccc65)C(=O)[C@H]3N(CCO)C(=O)[C@@H]4[C@@H]12` (stereo not given in full), the composite z-score in [1] was 0.645; in [2], 1.9; in assay [3] it was -0.129; in [4] it was -0.749; in assay [5], -1.45; in assay [6], 0.864. The results for the composite z-score in assay [7], in assay [9] and in [10] were 0.579, -0.406 and -0.139, respectively. The z-score in assay [8] is 0.13 (inactive).

For the molecule `O=C(NC1CC1)[C@@H]1c2ccccc2C(=O)N(C2CCCCC2)[C@H]1c1ccc(CO)cc1`, the composite z-score in assay [1] was 0.954; in assay [2], 0.642; in assay [3], 0.0611; in assay [4], -0.142; in [5], 0.254; in assay [6] it was 1.79. Moreover, the composite z-score in assay [7] is 1.29; in assay [9], 0.575; in [10] it was -0.228. Also, the z-score in [8] was -0.601 (inactive).

In the case of `COCCOC(=O)N1C(=O)[C@@]2(c3cc(C#CCC(C(=O)OC)C(=O)OC)ccc31)[C@H](c1ccc(O)cc1)N1[C@H](c3ccccc3)[C@H](c3ccccc3)OC(=O)[C@H]1[C@@H]2C(=O)N1CCc2cc(OC)c(OC)cc2C1`, the composite z-score was 0.0804 in assay [1]; 0.838 in assay [2]; -0.0538 in [3]; 0.818 in [4]; 1.21 in [5]; 1.04 in assay [6]. The composite z-score in assay [7] is 1.14; in assay [9], 0.186; in assay [10] it was 0.224. Also, in [8], the z-score was 0.336 (inactive).
